Assay [1] in a line: qHTS Screen of the MIPE 4.0 Collection Against Ewings Sarcoma (TC32) (AID 1259256). Further: nearly all actives have a fitted effect of over 45% in size. Further: potency means the concentration at half of the fitted maximal effect. An outline of the steps:
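Measured: ATP luminescence (CellTiter-Glo) 10 min after reagent addition, following 48 h drug treatment. Relative luciferase units converted to percent activity, with no-cell wells as full and DMSO wells as zero inhibition.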

A short description of assay [2]: P-glycoprotein substrates identified in KB-3-1 adenocarcinoma cell line, qHTS therapeutic library screen (AID 1346986). Further: nearly all actives have a fitted effect of over 60% in size.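 Further: potency means the concentration at half of the fitted maximal effect; potency is for cytotoxicity meaning loss of cell viability.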 An outline of the steps:
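Using luminescence to quantify ATP, parental and P-gp-overexpressing KB cells were compared after 72 h compound titration. KB-8-5-11 was also run with the P-gp inhibitor tariquidar.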
Background: Quantitative high-throughput screening tests each substance at several concentrations.

Assay [3] can be described thus: P-glycoprotein substrates identified in KB-8-5-11 adenocarcinoma cell line, qHTS therapeutic library screen (AID 1346987). Further: nearly all actives have a fitted effect of over 65% in size. An outline of the steps:
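Human cervical adenocarcinoma KB-8-5-11 cells, selected in colchicine to over-express P-gp and assayed without it, were exposed for 72 h to titrated compounds. An ATP-based luminescent viability signal gave AC50.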

Assay [4] can be described thus: NS1 protein of Zika virus - qHTS assay to identify small molecule inhibitors in human HEK 293 cells (AID 1347053). Further: series mostly up to about 46 µM; nearly all actives have a fitted effect of over 55% in size. An outline of the steps: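 TR-FRET signal from two anti-ZIKV NS1 antibodies quantified NS1 in HEK 293 cells 24 h after MR766 infection at MOI = 0.5; compounds were added 1 h before virus. Uninfected cells and infected cells defined the NS1 normalization range.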

The nature of assay [5]: qHTS of pediatric cancer cell lines to identify multiple opportunities for drug repurposing: Primary screen for TC32 cells (AID 1347089). Further: nearly all actives have a fitted effect of over 60% in size. Further: potency means the concentration at half of the fitted maximal effect. An outline of the steps: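 TC32 cells, 500-1,000/well in growth medium, compound-treated 48 h at 37 °C; viability from CellTiter-Glo luminescence. Primary screen: MIPE 11-point (0.78 nM–46 µM final), NPC 8-point (0.59 nM–46 µM final); confirmatory at 11-point dilutions.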

Assay [6] is described as follows: qHTS of pediatric cancer cell lines to identify multiple opportunities for drug repurposing: Primary screen for DAOY cells (AID 1347090). Further: nearly all actives have a fitted effect of over 55% in size. Further: potency means the concentration at half of the fitted maximal effect. In short, it runs like this: (§1)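 Eight- or eleven-point concentration series, 48 h treatment at 37 degrees C in growth media; readout CellTiter-Glo luminescence. Potency and efficacy were taken from the concentration-response curves.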

Assay [7] is described as follows: qHTS of pediatric cancer cell lines to identify multiple opportunities for drug repurposing: Primary screen for SJ-GBM2 cells (AID 1347091). Further: potency means the concentration at half of the fitted maximal effect. In short, it runs like this:
as §1

A short description of assay [8]: qHTS of pediatric cancer cell lines to identify multiple opportunities for drug repurposing: Primary screen for SK-N-MC cells (AID 1347093). Further: potency means the concentration at half of the fitted maximal effect. In short, it runs like this:
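Metabolically active cells were quantified by ATP-dependent luminescence (CellTiter-Glo, 15 min at room temperature) following 48 h treatment. Cells had been plated at 500-1,000 per well and settled for 5 h beforehand.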

The nature of assay [9]: qHTS of pediatric cancer cell lines to identify multiple opportunities for drug repurposing: Primary screen for BT-37 cells (AID 1347094). Further: potency means the concentration at half of the fitted maximal effect. An outline of the steps: (§2)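 Following a 5-hour attachment period, cells at 500-1,000/well received compounds and were cultured for 48 hours. CellTiter-Glo was added and luminescence read to estimate viable, metabolically active cells.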

Assay [10] can be described thus: qHTS of pediatric cancer cell lines to identify multiple opportunities for drug repurposing: Primary screen for NB-EBc1 cells (AID 1347095). Further: potency means the concentration at half of the fitted maximal effect. An outline of the steps:
as §2

Assay [11] in a line: qHTS of pediatric cancer cell lines to identify multiple opportunities for drug repurposing: Primary screen for U-2 OS cells (AID 1347096). Further: nearly all actives have a fitted effect of over 50% in size. Further: potency means the concentration at half of the fitted maximal effect. An outline of the steps: (§3)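 Cells (500-1,000/well) in growth media were settled 5 h at 37 degrees C, then given compounds for 48 h. Viability was read as CellTiter-Glo luminescence. Primary runs used MIPE at 11 points (0.78 nM-46 µM) and NPC at 8 points (0.59 nM-46 µM); follow-ups used 11 points.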

A short description of assay [12]: qHTS of pediatric cancer cell lines to identify multiple opportunities for drug repurposing: Primary screen for Saos-2 cells (AID 1347097). Further: nearly all actives have a fitted effect of over 40% in size. Further: potency means the concentration at half of the fitted maximal effect. An outline of the steps:
as §2

Assay [13] can be described thus: qHTS of pediatric cancer cell lines to identify multiple opportunities for drug repurposing: Primary screen for SK-N-SH cells (AID 1347098). Further: nearly all actives have a fitted effect of over 65% in size. Further: potency means the concentration at half of the fitted maximal effect. An outline of the steps: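 Cells (500-1,000/well) rested 5 h, then received compounds for 48 h; metabolically active cells were measured by CellTiter-Glo luminescence. Final concentrations spanned up to 46 µM (MIPE, 11-point) or 0.59 nM-46 µM (NPC, 8-point) in primary screens, 11-point in follow-ups.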

A short description of assay [14]: qHTS of pediatric cancer cell lines to identify multiple opportunities for drug repurposing: Primary screen for NB1643 cells (AID 1347099). Further: nearly all actives have a fitted effect of over 50% in size. Further: potency means the concentration at half of the fitted maximal effect. In short, it runs like this:
as §2

Assay [15] is described as follows: qHTS of pediatric cancer cell lines to identify multiple opportunities for drug repurposing: Primary screen for LAN-5 cells (AID 1347100). Further: potency means the concentration at half of the fitted maximal effect. An outline of the steps:
as §3

Assay [16] is described as follows: qHTS of pediatric cancer cell lines to identify multiple opportunities for drug repurposing: Primary screen for A673 cells (AID 1347092). Further: nearly all actives have a fitted effect of over 45% in size. Further: potency means the concentration at half of the fitted maximal effect. An outline of the steps:
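A673 cells (500-1,000 cells/well) were treated 48 hours at 37 degrees C with compounds at 11-point (0.78 nM to 46 µM) or 8-point (0.59 nM to 46 µM) dilutions. Viability read by CellTiter-Glo luminescence; concentration-response curves fitted.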

Where “and” joins values, the source holds several entries; their conditions need not be identical. Equal entries are not always repeated. Inconclusive results are not listed. A structure can be active in one record and inactive in another. Calls of active or inactive are those of the source. The call rests on the fitted dose curve; in most records, active means well fitted curve in the direction sought with a large enough effect; inconclusive means small, poorly fitted or top-dose-only effect, or another doubt; inactive means no such curve, though single readings can be large; an effect the other way counts as inactive or inconclusive.

For `CC(=O)O[C@H]1C[C@@H]2CC[C@H]3[C@H]4C[C@H]([N+]5(C)CCCCC5)[C@@H](OC(C)=O)[C@@]4(C)CC[C@@H]3[C@@]2(C)C[C@H]1[N+]1(C)CCCCC1`, the Potency in assay [1] was 2.35 µM (active). Also, the Potency entry in [2], in [3], in assay [4], in assay [5], in assay [6] and in assay [7] was “inactive” in each case. The Potency result in [8], in assay [9], in [10], in assay [11], in assay [12] and in assay [13] was “inactive” each time. Moreover, the Potency entry in [14] and in [15] was “inactive” throughout.
For the molecule `CC1(C)O[C@@H]2C[C@H]3[C@@H]4CCC5=CC(=O)C=C[C@]5(C)[C@@H]4[C@@H](O)C[C@]3(C)[C@]2(C(=O)CO)O1`, the Potency entry in [1], in assay [2], in [3], in assay [4], in assay [5] and in [6] was “inactive” in each case. Also, the Potency result in assay [16], in assay [9], in [11], in assay [13] and in assay [15] was “inactive” in each case. Further, the Potency in [8] was 29.6 µM (active).
`COc1cc2ncnc(Nc3cccc(Br)c3)c2cc1OC`: the Potency in assay [1] is 0.833 µM (active); in [2], “inactive and 18.4 µM (active)”; in assay [7], 20.9 µM (active); in assay [16], 0.0059 µM (active); in assay [8] it was 0.0118 µM (active); in assay [9], 24.3 µM (active). Moreover, the Potency in assay [12] is 29.6 µM (active); in assay [14] it was 7.43 µM (active). Moreover, the Potency result in assay [3], in assay [4] and in assay [5] was “inactive” in each case.
Turning to `CC(=O)C1=C(O)C=C2Oc3c(C(C)=O)c(O)c(C)c(O)c3C2(C)C1=O` (stereo not given), the Potency entry in assay [1], in assay [2], in assay [3], in assay [4], in assay [5] and in [6] was “inactive” throughout. Moreover, the Potency result in assay [11] and in [13] was “inactive” each time. In addition, the Potency in assay [7] was 2.35 µM (active); in assay [16], 0.187 µM (active); in assay [9] it was 1.37 µM (active); in assay [12], 1.48 µM (active).
Turning to `O=C(C[C@@H]1CC=CCCC(=O)O[C@H](c2ccccc2)CNC1=O)NCc1ccc(Cl)cc1`, the Potency result in [1], in assay [2], in assay [3], in assay [4], in [5] and in assay [7] was “inactive” each time. For the same molecule, the Potency result in assay [16], in [9], in [10], in assay [11], in [12] and in [13] was “inactive” throughout. The Potency entry in assay [14] and in [15] was “inactive” in each case.
Take `Cc1cn([C@@H]2O[C@H](CO)[C@@H](O)[C@H]2F)c(=O)[nH]c1=O`: the Potency result in [1], in [2], in assay [3], in [4], in [5] and in assay [6] was “inactive” each time. Besides, the Potency entry in assay [7], in assay [10], in assay [11], in assay [12], in [13] and in assay [14] was “inactive” each time. Besides, the Potency entry in assay [15] is “inactive”.
`CCOC(=O)N1CCN([N+]([O-])=NOc2ccc([N+](=O)[O-])cc2[N+](=O)[O-])CC1`: the Potency was 3.72 µM (active) in [1]; 18.7 µM (active) in assay [6]; 8.33 µM (active) in assay [7]; 9.35 µM (active) in assay [16]; 8.33 µM (active) in assay [8]; 15.3 µM (active) in assay [9]. The Potency in assay [10] was 5.26 µM (active); in assay [12], 18.7 µM (active); in assay [13], 27.1 µM (active); in [15], 11.8 µM (active). Besides, the Potency entry in assay [2], in assay [3] and in [4] was “inactive” each time.
Regarding `CCCCC(=O)O[C@]1(C(=O)CO)[C@@H](C)C[C@H]2[C@@H]3CCC4=CC(=O)C=C[C@]4(C)[C@@]3(F)[C@@H](O)C[C@@]21C`, the Potency result in assay [1], in assay [2], in assay [3], in [4], in [5] and in [6] was “inactive” in each case. For the same molecule, the Potency result in assay [7], in [16], in assay [8], in [9], in assay [10] and in assay [11] was “inactive” throughout. Besides, the Potency entry in assay [14] and in assay [15] was “inactive” throughout.
Turning to `Cc1cc(C(=O)NOCCO)c(Nc2ccc(I)cc2F)n(C)c1=O`, the Potency result in assay [1], in assay [2], in assay [3], in [4], in [5] and in assay [6] was “inactive” in each case. For the same molecule, the Potency result in assay [7] and in assay [12] was “inactive” in each case. In addition, the values for the Potency in [8] and in assay [13] were 0.662 µM (active) and 2.15 µM (active), respectively.
Regarding `CC1(C)[C@H](O[C@H]2O[C@H](C(=O)O)[C@@H](O)[C@H](O)[C@H]2O[C@@H]2O[C@H](C(=O)O)[C@@H](O)[C@H](O)[C@H]2O)CC[C@@]2(C)[C@H]1CC[C@]1(C)[C@H]2C(=O)C=C2[C@H]3C[C@@](C)(C(=O)O)CC[C@]3(C)CC[C@]21C`, the Potency result in assay [1], in assay [2], in [3], in assay [4], in assay [5] and in assay [6] was “inactive” throughout. The Potency entry in [7], in assay [16], in [8], in [9], in assay [10] and in [11] was “inactive” each time. Further, the Potency entry in assay [12], in assay [13], in assay [14] and in assay [15] was “inactive” in each case.
As for `CON=C(C(=O)N[C@@H]1C(=O)N2C(C(=O)O)=C(CSC(=O)c3ccco3)CS[C@H]12)c1csc(N)n1`, the Potency entry in assay [1], in assay [2], in assay [3], in assay [4], in [5] and in assay [7] was “inactive” throughout. Further, the Potency entry in assay [10], in [11], in assay [12] and in assay [15] was “inactive” throughout.
Turning to `C=Cc1c(C)c2cc3nc(cc4[nH]c(cc5nc(cc1[nH]2)C(C)=C5CCC(=O)O)c(CCC(=O)OC)c4C)[C@@]1(C)C3=CC=C(C(=O)OC)[C@H]1C(=O)OC`, the Potency was 0.0743 µM (active) in assay [1]; 5.87 µM (active) in assay [5]; 0.187 µM (active) in assay [6]; 0.59 µM (active) in [7]; 0.0372 µM (active) in [16]; 0.059 µM (active) in [8]. The Potency is 0.0769 µM (active) in assay [9]; 0.372 µM (active) in assay [11]; 4.69 µM (active) in assay [12]; 0.121 µM (active) in [13]; 0.0526 µM (active) in [15]. Further, the Potency entry in [2], in [3] and in [4] was “inactive” each time.
With `O=C(O)CCCCC(CCSCc1ccccc1)SCc1ccccc1` (stereo not given), the Potency entry in assay [1], in [2], in assay [3], in assay [4], in [5] and in [9] was “inactive” throughout. The Potency entry in [10] and in assay [11] was “inactive” each time. Also, the Potency was 23.5 µM (active) in assay [6], 9.35 µM (active) in [8] and 10.5 µM (active) in [14].

Values taken from PubChem BioAssay (NCATS).
